Data as given in PubChem BioAssay (NCI).
This is part of a sample that, as a whole, favours compounds with a hit. Of some 79,000 tested, about 15% had one in any assay. No stated cut-off is given here; in the data, active means growth inhibition above about 70%; inactive means the rest.

Experiments:
[1] = NCI Yeast Anticancer Drug Screen. Data for the rad50 strain (AID 155);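 further: 0% = growth of vehicle-only cultures of the same strain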; settings: S. cerevisiae rad50 strain growth inhibition; at 50.0 µM; active compounds read high
How it was run: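 Genetically altered yeast (DNA repair pathway); compound treatment; growth inhibition vs vehicle ctrl.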

[2] = NCI Yeast Anticancer Drug Screen. Data for the mec2-1 strain (AID 157); settings: S. cerevisiae mec2-1 strain, at 50.0 µM, active compounds read high
How it was run: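 Cells of the genetically defined mec2-1 yeast strain are incubated with test compound. Inhibition of growth is calculated against vehicle-treated controls.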

[3] = NCI Yeast Anticancer Drug Screen. Data for the sgs1 mgt1 strain (AID 161);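 further: 0% = growth of cultures given vehicle only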; settings: S. cerevisiae sgs1 mgt1 strain, at 50.0 µM, active compounds read high
How it was run: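 Mutant yeast exposed to compound; growth scored against vehicle-only wells.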

[4] = NCI Yeast Anticancer Drug Screen. Data for the cln2 rad14 strain (AID 165);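 further: 0% = growth equal to vehicle treated cultures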; settings: S. cerevisiae cln2 rad14 strain, at 50.0 µM, active compounds read high
How it was run: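 The screen exposed genetically defined yeast (cln2 rad14) to test compounds and scored growth inhibition relative to vehicle-treated controls.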

[5] = NCI Yeast Anticancer Drug Screen. Data for the bub3 strain (AID 167); settings: S. cerevisiae bub3 mutant strain, at 50.0 µM, active compounds read high
How it was run: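 Yeast carrying a defined mutation is treated with each compound, and growth is compared with that of vehicle-exposed cells to give inhibition.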

[6] = NCI Yeast Anticancer Drug Screen. Data for the mlh1 rad18 strain (AID 175); settings: S. cerevisiae mlh1 rad18 strain growth inhibition; at 50.0 µM; active compounds read high
How it was run: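 Compound-treated yeast growth, normalised to vehicle controls. Strain bears defined DNA repair mutations.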

Measured: growth inhibition

CC(=O)Nc1cc(-c2ccccc2)ccc1O
inactive: [1] 56.7% | [2] 30.1% | [3] 56.8% | [4] 32.2% | [5] 40.2% | [6] 57.4%

O=C(O)C1CCC(=O)N1Cc1ccccc1 (stereo unspecified)
inactive: [1] 1.35% | [2] -5.5% | [3] -7.75% | [4] -18% | [5] -7.05% | [6] -8.35%

CCOP(C)(=O)C(Cc1c[nH]c2ccccc12)C(=O)O (stereo unspecified)
inactive: [1] -20.7% | [2] -19.7% | [3] 9.9% | [4] 13% | [5] -12.8% | [6] -2.5%

CCCCCCCCCCCCCCCCCC(=O)N/N=C/c1ccccc1
inactive: [1] 1% | [2] -2.8% | [3] 12% | [4] 2.95% | [5] -1.5% | [6] -5.55%

CC(=O)c1cc2c(cc1C)C(C)(C)CCC2C (stereo unspecified)
inactive: [1] -0.75% | [2] -24.8% | [3] -7.3% | [4] -5% | [5] 7.35% | [6] 2.3%

CC(=O)N1CC(C)CC2OC3(CCC4C5CCC6CC(=O)CCC6(C)C5C(=O)C4C3C)C(C)C21 (stereo unspecified)
inactive: [1] -0.65% | [2] -13.1% | [3] -9.15% | [4] -0.75% | [5] -5.9% | [6] -3.75%

COC(=O)c1cc(C)cc(N(c2ccccc2[N+](=O)[O-])S(=O)(=O)c2ccc(C)cc2)c1C
inactive: [1] 15.9% | [2] -9.35% | [3] -25.3% | [4] 1.2% | [5] -10.3% | [6] -9%

O=C(NCCN1CCCCC1)c1ccc(Br)cc1
inactive: [1] -15.2% | [2] -16.4% | [3] -12.6% | [4] -6% | [5] -18.9% | [6] -47.1%

O=C(O)Cc1ccccc1[N+](=O)[O-]
inactive: [1] 8.55% | [2] -12.1% | [3] -10.9% | [4] -16.9% | [5] -21.8% | [6] -3.95%

O=C(O)/C(=C/c1ccccc1[N+](=O)[O-])c1ccccc1
inactive: [1] 40.1% | [2] -16.1% | [3] 20.5% | [4] 17.5% | [5] -8.85% | [6] -12.7%

COC(=O)C(=O)C(C(=O)C1=NS(=O)(=O)c2cc(S(N)(=O)=O)c(Cl)cc2N1)c1nc2ccc(C(=O)c3ccccc3)cc2[nH]c1=O (stereo unspecified)
inactive: [1] -9.7% | [2] -18.1% | [3] -18% | [4] 6% | [5] -19.9% | [6] -19.2%

CCNOCc1ccccc1
inactive: [1] -4.35% | [2] -11.7% | [3] -11% | [4] -18.1% | [5] -0.45% | [6] -9.95%

CCCC(O)CNCc1ccc2ncccc2c1 (stereo unspecified)
inactive: [1] -20.4% | [2] -4.2% | [3] 2.1% | [4] -66.8% | [5] -4.35% | [6] -23.4%

COc1ccc2c(c1)C1(C)CCCC(C)(C=O)C1CC2 (stereo unspecified)
inactive: [1] 5.5% | [2] -2.75% | [3] -3.65% | [4] -1.25% | [5] 10.4% | [6] 4.75%

O=C(O)C1C2C=CC(O2)C1C(=O)Nc1ccccc1 (stereo unspecified)
inactive: [1] 13.7% | [2] 3.5% | [3] 7.5% | [4] -1.9% | [5] -19.4% | [6] 8.3%

O=C(O)C1CCCCN1O (stereo unspecified)
inactive: [1] -7.85% | [2] -2.15% | [3] -15.9% | [4] 5.75% | [5] 10.9% | [6] -6.15%

O=c1cc(CC2(O)CCCCC2)c2ccccc2[nH]1
inactive: [1] -3.95% | [2] 0.3% | [3] -2.5% | [4] -58% | [5] -48.8% | [6] 9.8%

CC(C)NC(=O)/C=C/C(=O)O
inactive: [1] -16.1% | [2] -20.4% | [3] -41.2% | [4] -7.4% | [5] -11.2% | [6] -9.1%

NC(=O)c1ccccc1NC(=O)C(=O)C(C(=O)c1ccc2ccccc2c1)C1OC(=O)c2ccccc21 (stereo unspecified)
inactive: [1] 0.7% | [2] -2.15% | [3] 10.6% | [4] -44.6% | [5] 15.4% | [6] 9.15%

CNc1ccccc1C
inactive: [1] 37.6% | [2] -15.4% | [3] -8.1% | [4] -82.1% | [5] 18.9% | [6] 23%

O=C(CO)c1ccccc1
inactive: [1] -11.9% | [2] 10.3% | [3] -3.8% | [4] 25.6% | [5] 4% | [6] 19.6%

CC(=O)CC(=O)Nc1cccc(NC(=O)CC(C)=O)c1
inactive: [1] -16.4% | [2] 8.45% | [3] -10.6% | [4] 3.85% | [5] -5.8% | [6] -20.6%

Cc1cc(C)n2ncnc2n1
inactive: [1] 16.9% | [2] -22.6% | [3] 7.9% | [4] 4.15% | [5] -5.15% | [6] 5.35%

CCC(=O)/C=C/c1ccc(Cl)cc1
inactive: [1] 10.7% | [2] 8% | [3] 7.75% | [4] -25.6% | [5] -14.7% | [6] 11.3%

CN1CSCC1C(=O)O (stereo unspecified)
inactive: [1] 13% | [2] -3.25% | [3] -8.45% | [4] -39.4% | [5] -9.1% | [6] 11.8%

N#C/C(=C\c1c(S(=O)(=O)O)sc2ccccc12)C(N)=O (tested in a mixture with another compound)
inactive: [1] 30.3% | [2] 10.1% | [3] 17.1% | [4] 25.3% | [5] -0.9% | [6] 21.8%

CCOC(=O)C(NC(=O)c1ccccc1)(N1CCOCC1)C(F)(F)F (stereo unspecified)
inactive: [1] 25.3% | [2] -20.1% | [3] 8.05% | [4] 15.8% | [5] -3.45% | [6] -44.9%

O=C(O)C(Br)C(Br)C(=O)Nc1cccc(C(F)(F)F)c1 (stereo unspecified)
inactive: [1] 17.4% | [2] -5.55% | [3] 14.9% | [4] 0.6% | [5] -2.15% | [6] 24.4%

CN(C=O)c1ccc([N+](=O)[O-])cc1
inactive: [1] 7.1% | [2] -6.5% | [3] -7.15% | [4] 5.7% | [5] 1.4% | [6] -3.4%

O=c1[nH]c(-c2ccc(-c3nc4cc([N+](=O)[O-])ccc4c(=O)[nH]3)cc2)nc2cc([N+](=O)[O-])ccc12
inactive: [1] -33% | [2] -13.8% | [3] -26.7% | [4] -6.9% | [5] -24.5% | [6] -13.3%

CCOC(=O)C1/C(=N\N=C2\c3c(nnp3N(CCOS(C)(=O)=O)CCOS(C)(=O)=O)C(C(=O)OCC)C(c3ccc(OC(C)=O)cc3)C2C(=O)OCC)c2c(nnp2N(CCOS(C)(=O)=O)CCOS(C)(=O)=O)C(C(=O)OCC)C1c1ccc(OC(C)=O)cc1 (stereo unspecified)
inactive: [1] 6.75% | [2] -0.05% | [3] -3.85% | [4] 4.25% | [5] 10.3% | [6] -4.5%

O=[N+]([O-])c1ccccc1-c1ccccc1[N+](=O)[O-]
inactive: [1] 24.7% | [2] 16.3% | [3] 33.8% | [4] 10% | [5] -24.4% | [6] -10.8%

CCCCCC(Oc1ccc(Cl)cc1)C(=O)OCC (stereo unspecified)
inactive: [1] 22.8% | [2] 9.1% | [3] 14.9% | [4] 1.45% | [5] 15% | [6] 17.2%

C(=N\N1CCN(/N=C/c2ccc3ccccc3n2)CC1)/c1ccc2ccccc2n1
inactive: [1] 38.1% | [2] 13.1% | [3] 11.9% | [4] 26.5% | [5] 1.5% | [6] 32.4%

CCC(CC)C(=O)OCCCc1ccccc1
inactive: [1] 3.95% | [2] -0.05% | [3] 10.4% | [4] -7.4% | [5] 11.9% | [6] 4.4%

Cc1nc(-n2nc(-c3ccccc3)cc2-c2ccccc2)sc1C(/C=C/c1ccc([N+](=O)[O-])cc1)=N/NC(=O)c1ccncc1
inactive: [1] 47.4% | [2] 36.7% | [3] 17.9% | [4] -24.7% | [5] 46.1% | [6] 58.5%

O=C(c1ccccc1)N1C(c2ccccc2)C1(c1ccccc1)C1(c2ccccc2)SCCCS1 (stereo unspecified)
inactive: [1] -17.6% | [2] 14.7% | [3] -13.4% | [4] -61.6% | [5] -0.1% | [6] -1.25%

O=C(Nc1ccc([N+](=O)[O-])cc1)N(c1ccccc1)c1cc(N2CCOCC2)ccn1
inactive: [1] 40.7% | [2] 16.6% | [3] 9.1% | [4] 13.8% | [5] 5.8% | [6] 34.9%

CCCCC1(C(NC(=O)c2ccccc2Cl)c2ccncc2)C(=O)N(c2ccccc2)N(c2ccccc2)C1=O (stereo unspecified)
inactive: [1] 33.8% | [2] 15.8% | [3] 9.15% | [4] 6.35% | [5] 33.5% | [6] 41.5%

O=C(O)CCCCC1CCSS1 (stereo unspecified)
inactive: [1] 32.2% | [2] 15.8% | [3] 46% | [4] 20.1% | [5] 25.5% | [6] 20.9%

CC(=O)Nc1ccc2c(=O)cc[nH]c2n1
inactive: [1] 13.7% | [2] 2.9% | [3] 2.4% | [4] 1.9% | [5] -2.95% | [6] 31.2%
